From PubChem
Rows were chosen to be rich in hits. Some 3% of all compounds tested hit in one or more screens of this group.
Measles CPE: protection of cells from measles virus. protection (pct of control), % at 4 µM. AID 841. Measles virus-infected cells, CPE protection, absorbance. actives 1.5% (n = 140,000); in the data active means protection mostly above about 24%, no sharp cut-off; inactive means mostly below about 26%
Insulin prom inh: TRM-6 insulin promoter activity inhibition; TRM-6 cells (human fetal islet line), insulin promoter-eGFP reporter, imaging; reporter expression induced with tamoxifen; inhibition, % at 2 µM; actives 0.9% (n = 130,000);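 active means inhibition above the mean plus 3 SD, with well images judged a real hit on visual review, cut at about 60% in these data, passing the limit was not always enough; inconclusive means inhibition over the cutoff but images rejected on review; inactive means inhibition not above the cutoff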
ROMK mod: modulates human ROMK potassium channel activity. P48048. Tet-inducible ROMK, thallium flux fluorescence; actives lie on both sides. B-score at 10 µM. AID 1918. actives 2% (n = 130,000);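 active means signal ratio slope over the read window, or its plate-corrected B-score, at least 3 SD from the plate mean, either direction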;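 further: B-score of the F/F0 ratio slope over 7 to 12 s after thallium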
Target sequence (P48048 whole entry, looked up): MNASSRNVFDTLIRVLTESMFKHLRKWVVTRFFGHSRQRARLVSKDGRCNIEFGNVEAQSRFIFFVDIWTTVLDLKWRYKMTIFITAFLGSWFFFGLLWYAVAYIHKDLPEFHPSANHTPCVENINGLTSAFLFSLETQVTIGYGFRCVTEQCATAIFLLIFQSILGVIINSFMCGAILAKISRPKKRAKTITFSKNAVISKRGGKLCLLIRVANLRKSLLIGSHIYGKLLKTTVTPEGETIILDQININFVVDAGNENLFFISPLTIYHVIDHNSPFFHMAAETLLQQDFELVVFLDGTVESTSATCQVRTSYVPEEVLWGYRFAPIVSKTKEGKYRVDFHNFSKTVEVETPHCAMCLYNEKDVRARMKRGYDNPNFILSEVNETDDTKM
sdo1 growth: restores growth of sdo1-depleted yeast | S. cerevisiae sdo1-depleted JHY4D growth rescue, OD600 30 h; stronger effect = higher value; pdr5 snq2 efflux-pump mutant strain | z-score at 10 µM | actives 0.21% (n = 140,000) | AID 817;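 active means z-score above 3 at both the 24 hr and the 30 hr optical density reads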
ROMK retest: human ROMK channel modulation, retest confirmation; shares compounds with ROMK mod; normalized thallium flux (F/F0 slope) at 10 µM; actives 54% (n = 3,000); AID 1917; ROMK thallium flux, fluorescence ratio; stronger effect = lower value;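 active means Flux at 10 µM at least 3 SD below or above vehicle control mean in one or both replicates; inconclusive means no clear call, values can overlap the other calls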
Numbers stand for hits.

`COc1cccc(C2CCCN2Cc2nc(-c3cnccn3)no2)c1` (configuration not stated) gave ROMK mod inactive.
Screening COc1ccc2c(Cl)c(C(=O)N/N=C/c3ccc4c(c3)OCO4)sc2c1 returned Measles CPE inactive, ROMK mod inactive and sdo1 growth inactive.
For O=C1CC(SCCO)C(=O)N1c1ccc(Oc2ccccc2)cc1 (configuration not stated) the results were Measles CPE inactive, Insulin prom inh inactive and sdo1 growth inactive.
`COc1ccc(NC(=O)c2cc(-c3cccc(OC)c3)on2)cc1` gave Insulin prom inh inactive, ROMK mod -4.42 and ROMK retest inactive.
Screening CCOC(=O)c1ccc(NC(=O)c2ccc(C)c(S(=O)(=O)N3CCOCC3)c2)cc1 returned Measles CPE inactive, Insulin prom inh inactive, ROMK mod inactive and sdo1 growth inactive.
`O=C(NCCN1CCCCCC1)C1CCCN1S(=O)(=O)c1cccc2nsnc12` (configuration not stated) gave ROMK mod inactive.
CCn1c(SC(C)C)nnc1-c1cc(-c2ccccc2)sc1N was read as Measles CPE inactive, Insulin prom inh inactive, ROMK mod -2.8, sdo1 growth inactive and ROMK retest inactive.
Screening O=c1c2ccccc2nc2n1C(CSCc1ccc(Cl)cc1)CS2 (configuration not stated) returned Measles CPE inactive, Insulin prom inh inactive, sdo1 growth inactive and ROMK retest 0.066.
For O=C(Nc1ccc(F)cc1)c1ccccc1F the results were Measles CPE inactive, Insulin prom inh inactive, ROMK mod inactive and sdo1 growth inactive.
Screening Cc1nnc(SCc2c(Cl)cccc2Cl)n(N)c1=O returned ROMK mod -2.9 and ROMK retest 0.061.
CCNc1nc(-c2ccc(OC(F)F)cc2)c(C)s1 was read as ROMK mod -4.5 and ROMK retest 0.062.
Screening CCOc1cc(/C=N/N=C(N)N)ccc1OCc1ccc(Cl)cc1 returned Measles CPE inactive, Insulin prom inh inactive, ROMK mod -3.9, sdo1 growth inactive and ROMK retest 0.053.
Screening COc1ccc2cc(-c3cc(C(=O)OCC(=O)NC4CCS(=O)(=O)C4)c4ccccc4n3)ccc2c1 (configuration not stated) returned Measles CPE inactive, Insulin prom inh inactive, ROMK mod inactive and sdo1 growth inactive.
`O=C(O)c1cc(S(=O)(=O)Nc2ccc3c(c2)OCCO3)c(Cl)cc1Cl` gave Measles CPE inactive and sdo1 growth inactive.
CC(=O)N1CCN(C(=S)NC(=O)c2ccc(S(=O)(=O)N3CCOCC3)cc2)CC1 was read as Measles CPE inactive, Insulin prom inh inactive, ROMK mod inactive and sdo1 growth inactive.
For CCCCNC(=O)CSc1nnc(-c2c[nH]c3ccccc23)n1CC1CCCO1 (configuration not stated) the results were Measles CPE inactive, Insulin prom inh inactive, ROMK mod inactive and sdo1 growth inactive.
Cc1cc(C)c(CN2CCC(CO)(CCOc3ccccc3)CC2)cc1C was read as ROMK mod inactive.
CC1=C(C(=O)OC2CCCCC2)C(c2ccc(C)o2)C2=C(CCCC2=O)N1 (configuration not stated) was read as Measles CPE inactive, ROMK mod inactive and sdo1 growth inactive.
For CCn1cc([N+](=O)[O-])c(C(=O)Nc2ccn(Cc3ccccc3F)n2)n1 the results were Measles CPE inactive, Insulin prom inh inactive, ROMK mod inactive and sdo1 growth inactive.
Screening O=C(N[C@@H](Cc1ccccc1)C(=O)NC1CCCCCC1)c1ccco1 returned Measles CPE inactive, Insulin prom inh inactive, ROMK mod inactive and sdo1 growth inactive.
`C=C(C)CSc1nc2ccccc2[nH]1` gave Measles CPE inactive, Insulin prom inh inactive, ROMK mod inactive and sdo1 growth inactive.
CC(=O)N1CCN(C2=NC(=O)/C(=C\c3cccs3)S2)CC1 was read as ROMK mod -6.7 and ROMK retest inactive.
O=C(/C=C/c1ccccc1Cl)c1cccnc1 was read as Measles CPE inactive, Insulin prom inh inactive, ROMK mod -7.4, sdo1 growth inactive and ROMK retest 0.044.
For CNC(=S)Nc1cccc(Cl)c1C the results were ROMK mod inactive.
CC1(CCc2ccccc2)NC(=O)N(CC(=O)N2CC(=O)Nc3ccccc32)C1=O (configuration not stated) was read as ROMK mod inactive.
For COc1ccccc1-c1cc(C(=O)N2CCN(c3ccccc3OC)CC2)no1 the results were Measles CPE inactive, ROMK mod 3.3, sdo1 growth inactive and ROMK retest inactive.
`OCC1(CCOc2ccccc2)CCN(C2Cc3ccccc3C2)CC1` gave ROMK mod -3 and ROMK retest 0.058.
For O=[N+]([O-])c1cc(S(=O)(=O)N2CCCCCC2)ccc1F the results were Measles CPE inactive, sdo1 growth inactive and ROMK retest 0.054.
For CCn1c(COc2ccc3c(c2)CCCC3)nnc1SCC(=O)Nc1ccc(C(=O)OC)cc1 the results were Measles CPE inactive and sdo1 growth inactive.
For O=C1/C(=C/c2ccccc2)CCCc2ccccc21 the results were Measles CPE inactive, Insulin prom inh inactive and sdo1 growth inactive.
Screening NC(N)=Nc1nc(-c2ccccc2)c2cc(F)ccc2n1 returned ROMK mod -3.7 and ROMK retest 0.06.
`CC(=O)c1c(C)c2c(n1CCN(C)C)CCCC2` gave Measles CPE inactive, Insulin prom inh inactive, ROMK mod 3.5, sdo1 growth inactive and ROMK retest inactive.
O=P(c1ccccc1)(c1ccccc1)C(O)c1ccncc1 (configuration not stated) was read as Measles CPE inactive, ROMK mod inactive and sdo1 growth inactive.
Screening Cc1cccc(N/N=C(\C(N)=O)C2=NC(C)(C)Cc3ccccc32)c1 returned Measles CPE inactive, Insulin prom inh inactive, ROMK mod -3, sdo1 growth inactive and ROMK retest 0.059.
Screening CCC(C)(C)c1ccc(OCCCC[n+]2cccc(C)c2)c(C(C)(C)CC)c1 returned Insulin prom inh inactive, ROMK mod -4.1 and ROMK retest 0.047.
`COc1ccccc1NNC(=O)c1cc(C(C)(C)C)nn1Cc1ccccc1` gave ROMK retest 0.0655.
Screening COc1cccc(CC(NC(C)=O)C(=O)NC2CCN(c3c(Cc4ccccc4)c(C)nc4ncnn34)CC2)c1 (configuration not stated) returned Measles CPE inactive, Insulin prom inh inactive, ROMK mod inactive, sdo1 growth inactive and ROMK retest inactive.
CCNc1nc(NCC)nc(C(=O)OCCO)n1 was read as Measles CPE inactive and sdo1 growth inactive.
Cc1c(CCCN)c2ccccc2n1Cc1ccccc1 was read as Insulin prom inh inactive, ROMK mod -2.89 and ROMK retest 0.0497.
